Compounds with a hit are over-represented: about 3.8% of the library has one in this group of screens.
HepG2 tox-1 – counter-screen for TGF-b inhibitors: cytotoxicity in HepG2 cells; HepG2 CAGA-GFP viability, ATP luminescence, 18 h; Potency, µM (highest dose often 46.1 µM), without a hit: top-dose activity change, negative = cytotoxicity, usual class: cytotoxic; hit rate 0.76% among 410,000
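CellTiter-Glo luminescence gave cytotoxicity after 18 hours at 37 degrees C. The cells were HepG2 CAGA-GFP in 1% FBS DMEM, stimulated with 500 pg/mL TGF-beta after compound addition. %Activity was normalised to no-cell wells (complete cell-killing) and DMSO (no toxicity), and curves were fitted and classified.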
TGFb SMAD3 inh – blocks TGF-b signaling | hit rate 1.2% among 410,000 | Potency, µM (series often up to 46.1 µM), without a hit: at the highest dose activity, negative = inhibition, usual class: inhibitors | AID 588855 | HepG2 CAGA-GFP TGF-b/SMAD3 reporter, GFP fluorescence, 18 h; TGF-beta stimulated, 500 pg/mL final; also: % is scaled to controls: 0 for no effect and ±100 for the full control effect; nearly all actives have a fitted effect of over 65% in size
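First, reporter cells (HEPG2 CAGA-GFP) rested 2 h at 37 degrees C. Next, compounds were pinned in and TGF-beta added to 500 pg/mL final. After 18 h, GFP was imaged per cell and summed per well.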
HT1080 IDH1KD tx – kills HT-1080 cells with IDH1 knockdown | HT-1080 IDH1 knockdown viability, ATP luminescence, 48 h | Potency, µM (series often up to 46.1 µM), for inactives: at the top dose activity, negative = toxicity, hits mostly cytotoxic | hit rate 2% among 360,000 | AID 686971;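 also: 0% = DMSO wells and -100% = cell-free medium wells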
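Assay cells: HT-1080 with IDH1 knockdown, 750 per well, RPMI/5% FBS. Exposure: 48 h at 37 °C following 2 h pre-incubation. Read: CellTiter-Glo luminescence; fitted concentration-response, curve class assigned.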
S2 tox – cell viability loss in ATXN counter-screen; Potency, µM (top dose mostly 56.7 µM), actives largely listed as cytotoxic; hit rate 0.49% among 400,000; S2 cells (HEK-293 line with an ATXN2-luciferase reporter) viability, CellTiter-Fluor protease fluorescence, 24 h; AID 651635; also: nearly all actives have a fitted effect of over 40% in size
HT1080NT lethal – kills 2HG-producing HT-1080-NT fibrosarcoma cells; HT-1080-NT fibrosarcoma viability, CellTiter-Glo ATP luminescence, 48 h; hit rate 1.6% among 360,000; Potency, µM (top dose mostly 46.1 µM), inactives show at the highest dose activity, negative = less viability, most hits filed as cytotoxic;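 also: NT is the 2HG producing partner of a matched IDH1 knockdown line; 0% = DMSO-treated cells and -100% = media-only wells without cells; nearly all actives have a fitted effect of over 55% in size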
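A 48-hour cytotoxicity screen used HT-1080-NT cells plated 2 hours before compound delivery. ATP-based CellTiter-Glo luminescence measured viability, normalized to DMSO and no-cell controls.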
ATXN2 expr inh – reduces ATXN2 reporter expression in HEK-293 cells. HEK-293 ATXN2-luciferase reporter, luminescence, 24 h. Potency, µM (top dose mostly 57 µM), inactives show top-dose activity change, negative = inhibition, usual class: inhibitors. hit rate 0.72% among 360,000; also: % is scaled to controls: 0 for no effect and ±100 for the full control effect; nearly all actives have a fitted effect of over 55% in size
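qHTS (up to 57 uM final) was run with 24 h compound exposure of reporter cells at 37 °C. Each well was multiplexed: SteadyGlo luminescence measured ATXN2-luciferase expression after a fluorogenic Gly-Phe-AFC viability readout (25 uM final).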
TGFb confirm – confirmation of TGF-b signaling inhibitors in HepG2 reporter cells; shares compounds with TGFb SMAD3 inh; HepG2 CAGA-GFP TGF-b reporter, GFP fluorescence, 18 h; cells stimulated with TGF-beta, 500 pg/mL; Potency, µM (highest dose often 46.1 µM), without a hit: at the top dose activity, negative = inhibition, most hits filed as inhibitors; hit rate 63% among 1,600; also: % is scaled to controls: 0 for no effect and ±100 for the full control effect; nearly all actives have a fitted effect of over 65% in size
HepG2 tox-2 – toxic to HepG2 cells in TGF-b counterscreen; hit rate 27% among 1,600; HepG2 CAGA-GFP viability, ATP luminescence, 18 h; cells stimulated with TGF-beta, 500 pg/mL; shares compounds with TGFb SMAD3 inh; Potency, µM (top dose mostly 46.1 µM), inactives show top-dose activity, negative = cytotoxicity, most hits filed as inhibitors; AID 720535; also: % is scaled to controls: 0 for no effect and ±100 for the full control effect; nearly all actives have a fitted effect of over 70% in size
CCL64 TGFb inh – TGF-b inhibition, CCL64 orthogonal assay. Potency, µM (series often up to 46.1 µM), for the others: top-dose activity, negative = inhibition, hits mostly inhibitors. CCL64 CAGA-GFP reporter, TGF-b stimulated, GFP fluorescence, 18 h. hit rate 41% among 1,600. shares compounds with TGFb SMAD3 inh. AID 720536; also: nearly all actives have a fitted effect of over 65% in size
TGFb COP inh – validation of TGF-b inhibitors in HepG2 COP promoter reporter; Potency, µM (top dose mostly 46.1 µM), inactives show at the top dose activity, negative = inhibition, usual class: inhibitors; HepG2 COP-GFP TGF-b reporter, GFP fluorescence, 18 h; cells stimulated by added recombinant TGF-beta; hit rate 3% among 1,600; shares compounds with TGFb SMAD3 inh; also: nearly all actives have a fitted effect of over 70% in size
* marks the source's active call; other numbers are inactive results; i = inactive; ? = inconclusive; . = no result shown. Calls follow the shape of the dose curve; as a rule, active = well fitted curve in the direction sought with a large enough effect; inconclusive = small, poorly fitted or top-dose-only effect, or another doubt; inactive = no such curve, though single readings can be large; an effect the other way counts as inactive or inconclusive. Potency is read from the fitted curve at half-maximal effect.

SMILES | HepG2 tox-1 | TGFb SMAD3 inh | HT1080 IDH1KD tx | S2 tox | HT1080NT lethal | ATXN2 expr inh | TGFb confirm | HepG2 tox-2 | CCL64 TGFb inh | TGFb COP inh
CCc1nc2c(OCc3cc(Cl)cc(Cl)c3)cccn2c1N(C)C(=O)c1ccc(OC)cc1 | -31% | 4µM* | ? | ? | ? | ? | ? | ? | ? | 49%
CCOC(=O)c1cc(=O)c2c(OCC(COc3cccc4oc(C(=O)OCC)cc(=O)c34)OC(=O)[C@@H](N)CCCCN)cccc2o1 | . | . | . | i | . | 3% | . | . | . | .
O=C(Nc1ccccc1)Nc1nnc(CSCc2ccccc2Cl)s1 | -55% | 7.9µM* | ? | ? | ? | ? | ? | -28% | ? | -6%
COc1ccc([C@H]2CC(=O)C=C(/C=C/c3ccccc3)C2)cc1OC | -6% | 13µM* | -1% | ? | -17% | ? | ? | -19% | ? | 14%
CC(C)n1cnc2c(Nc3cccc(Cl)c3)nc(NCCCO)nc21 | -15% | ? | ? | ? | -14% | -34% | . | . | . | .
